Bioassay records from PubChem.
Sampled rows, rich in hits. Any-hit rate of the full collection: about 1.3%.
TRPML1 inh – qHTS for Inhibitors of the Human Mucolipin Transient Receptor Potential 1 (TRPML1). hit rate 0.02% among 390,000. TRPML1-inducible cells, Ca2+ dye fluorescence, FDSS; stronger effect = lower value; inhibition of EC80 agonist-evoked calcium signal. activity change, negative = inhibition, % (no concentration beside the values). Mucolipin-1 (Homo sapiens), Q9GZU1; in the data active means activity change below about -50%; inconclusive means between about -30% and that limit;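 further: stimulus is agonist 54-4 at its EC80 concentration; on the % scale 0 is the no-effect control and ±100 the full control effect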
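TRPML1-DL cells, Tet-induced overnight (~16 h, 37 °C) at 1,500 cells/well, were loaded with Ca8 no-wash dye plus quencher for 45-90 min at room temperature. Compounds were pinned during FDSS kinetic reading; agonist 54-4 at EC80 (4 uM final) then added.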
ALOX12 inh – Primary qHTS assay for inhibitors of human arachidonate 12S-lipoxygenase (ALOX12): Round 2; Polyunsaturated fatty acid lipoxygenase ALOX12 (Homo sapiens), P18054; purified 12hLO, xylenol orange hydroperoxide absorbance; Potency, µM (top dose mostly 108 µM), inactives show at the top dose activity change, negative = inhibition, most hits filed as inhibitors; hit rate 1.1% among 580,000; AID 1671190, 2021; further: potency means the concentration at half of the fitted maximal effect; on the % scale 0 is the no-effect control and ±100 the full control effect
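Purified human 12hLO at 150 nM in 25 mM Hepes, 0.01% Triton X-100, pH 7.0, preincubated 15 min at room temperature with compound. Reaction started with 40 uM arachidonic acid, 30 min at room temperature. Hydroperoxide measured by Fe-xylenol orange, 573/405 nm absorbance ratio.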
Glioma ERSR ind – qHTS for Inducers of the Endoplasmic Reticulum Stress Response (ERSR) in Human Glioma: qHTS; hit rate 0.02% among 420,000; U87-MG GRP78 promoter luciferase reporter, 16 h; AID 602332, 2012; Potency, µM, for the others: at the highest dose activation, hits mostly activators; further: potency means the concentration at half of the fitted maximal effect; series mostly up to about 76 µM; % of control where 0% means no effect; nearly all actives have a fitted effect of over 35% in size
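Stably transfected U87-MG glioma cells carrying a GRP78-based luciferase sensor; 16 h compound incubation. Luminescence end-point read 10 min after Bright-Glo addition at room temperature.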
TRPML1 agonist – qHTS for Agonists of the Human Mucolipin Transient Receptor Potential 1 (TRPML1); TRPML1-expressing cells, Ca2+ dye fluorescence, FDSS; activation, % (no concentration beside the values); hit rate 0.12% among 410,000; AID 624414, 2012; in the data active means activation above about 50%; inconclusive means mostly about 30% to 49%; further: 0% is about no effect
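Tet-induced TRPML1-DL cells, 1,500 per well, cultured overnight, were loaded with a no-wash Ca2+ dye for 45–90 min. Calcium fluorescence was recorded on the FDSS for 110 s after compound addition, before the EC80 agonist (4 uM 54-4) was added.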
Vif-A3G inh – qHTS for Inhibitors of Vif-A3G Interactions: qHTS. DNA dC->dU-editing enzyme APOBEC-3G (Homo sapiens), Q9HC16. HeLa A3G-eYFP + Vif (tagged APOBEC3G with the HIV-1 protein that degrades it), YFP fluorescence, overnight. Potency, µM (highest dose often 46.1 µM), without a hit: at the top dose activity, negative = active, hits mostly inhibitors. hit rate 0.076% among 410,000; further: potency means the concentration at half of the fitted maximal effect; on the % scale 0 is the no-effect control and ±100 the full control effect; nearly all actives have a fitted effect of over 60% in size
Target sequence (Q9HC16 whole entry, looked up): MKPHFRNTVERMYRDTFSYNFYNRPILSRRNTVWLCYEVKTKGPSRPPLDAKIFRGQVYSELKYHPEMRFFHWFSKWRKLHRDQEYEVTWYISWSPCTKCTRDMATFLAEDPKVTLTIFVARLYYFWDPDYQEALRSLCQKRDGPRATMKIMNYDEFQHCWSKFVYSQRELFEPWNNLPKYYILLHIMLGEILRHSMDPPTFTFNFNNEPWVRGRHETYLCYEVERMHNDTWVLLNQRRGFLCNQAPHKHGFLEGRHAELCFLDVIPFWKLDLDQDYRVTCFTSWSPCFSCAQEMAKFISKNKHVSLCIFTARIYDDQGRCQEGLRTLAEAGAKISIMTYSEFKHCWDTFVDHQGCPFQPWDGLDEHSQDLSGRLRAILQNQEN
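Read-out is eYFP fluorescence (Ex 488/Em 500-530) from Vif-expressing HeLa A3G-eYFP cells; more signal means A3G escaped Vif-mediated degradation. Cells plated overnight, compound pinned in, incubated overnight at 37 deg C.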
Vif-APOBEC3F blk – qHTS for Inhibitors of Vif-A3F Interactions: qHTS | HeLa A3F-eYFP + Vif (tagged APOBEC3F with the HIV-1 protein that degrades it), YFP fluorescence increase | Potency, µM (titrated, usually from 46.1 µM), inactives show top-dose activity, negative = active | hit rate 0.2% among 390,000 | AID 602313, 2012; further: potency means the concentration at half of the fitted maximal effect; % of control where 0% means no effect; nearly all actives have a fitted effect of over 65% in size
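Fluorescence increase (Ex 488/Em 500-530) after overnight compound treatment at 37 deg C flags inhibition of Vif-driven A3F-eYFP loss in stable HeLa A3F-eYFP/Vif cells seeded overnight beforehand.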
Numbers without * were called inactive; ? = inconclusive; / = no result shown; ! = not active in a repeat; [ ] = another dose, or the depositor's remark. Unless noted, the call rests on the fitted dose curve; in most records, active means well fitted curve in the direction sought with a large enough effect; inconclusive means small, poorly fitted or top-dose-only effect, or another doubt; inactive means no such curve, though single readings can be large; an effect the other way counts as inactive or inconclusive.

SMILES	TRPML1 inh	ALOX12 inh	Glioma ERSR ind	TRPML1 agonist	Vif-A3G inh	Vif-APOBEC3F blk
Cc1cc(OCCN2CCC(Cc3ccccc3)CC2)ccc1[N+](=O)[O-]	5	6.3µM*	0%	0	-1%	15%
Cc1ccc(C)c(NC(=O)CC(C)(C(=O)O)c2ccccc2)c1 (stereo not drawn)	/	-14%	/	/	/	/
CC1CCN(c2ccccc2NC(=S)NC(=O)c2cccs2)CC1	6	32µM*	-4%	0	-6%	-1%
COc1ccc(S(=O)(=O)N2CCN(Cc3ccccc3)CC2)cc1	15	16%	-2%	1	-2%	2%
COc1ccc(CC(=O)Nc2ccc3c(c2)NC(=O)C(C)O3)cc1 (stereo not drawn)	/	6%	/	/	/	/
COc1ccc(C)cc1NC(=O)C(c1ccccc1)N1CCN(CC(=O)N2CCOCC2)CC1 (stereo not drawn)	-1	1%	-2%	-1	-2%	1%
O=C1c2ccccc2NC(c2ccc(-c3ccc(F)cc3)o2)N1O (stereo not drawn)	/	40µM*	8%	/	-14%	?
CN(C)c1ccc(/C=C/c2nc3ccccc3c(=O)[nH]2)cc1	-11	-9%	-6%	0	-4%	10µM*
CC1CCC/C(=N/NC(=S)Nc2ccccc2)C1 (stereo not drawn)	/	28µM*	/	/	/	/
CCCc1cc(=O)[nH]c(SCC(=O)N2N=C(c3ccc(Cl)cc3)CC2c2ccco2)n1 (stereo not drawn)	-15	?	-6%	0	-9%	-10%
COc1ccc(CN2CCNC(=O)C2CC(=O)NC2CCCCCC2)c(C)c1C (stereo not drawn)	12	32µM*	-3%	0	-2%	3%
CCN1CCN(Cc2cc(=O)oc3cc(-c4ccccc4)c(O)cc23)CC1	/	32µM*	/	/	/	/
Cc1ccccc1CN1CCN(C(=O)c2ccc3ccccc3n2)CC1	/	-24%	/	/	/	/
COc1cccc(Nc2nc(-c3ccccc3)no2)c1	/	40µM*	/	/	/	/
O=Cc1[nH]c2ccccc2c1N(C(=O)CCl)c1ccc([N+](=O)[O-])cc1	7	40µM*	-3%	0	-29%	7%
COC(=O)C12CC3CCC(CC(C(=O)OC)(C1)C3=O)C2=O	/	20%	/	/	/	/
O=C1C(Cl)=C(Nc2ccccc2)C(=O)c2ccccc21	-5	-1%	-11%	-1	-11%	1%
CC1(NC(=S)Nc2ccc3ccccc3c2)CCS(=O)(=O)C1 (stereo not drawn)	-9	16%	2%	0	-3%	0%
S=C(NCCc1ccccc1)Nc1ccc(Br)cc1	22	35µM*	2%	1	-6%	-4%
O=C(Nc1cccc(NC(=O)C2CCCC2)c1)C1CCCC1	/	48%	/	/	/	/
CCCCN(CC)C(=O)c1ccc(-c2ccccc2)cc1	-12	-1%	0%	5	-2%	3%
Cc1c(NC(=O)c2cc3cc(Br)ccc3[nH]2)c(=O)n(-c2ccccc2)n1C	/	50µM*	/	/	/	/
C=CCc1cccc(CNc2cnc3ccccc3c2)c1O	/	7.9µM*	2%	/	-5%	-24%
CC(C)n1c(=O)n(CCCO)c(=O)c2c3c(sc21)COC(C)(C)C3	/	-5%	/	/	/	/
Cc1ccc(-c2cc(C(=O)N3CC(C)CC(C)C3)c3ccccc3n2)o1 (stereo not drawn)	-13	35µM*	1%	0	5%	6%
SMILES	TRPML1 inh	ALOX12 inh	Glioma ERSR ind	TRPML1 agonist	Vif-A3G inh	Vif-APOBEC3F blk
O=C(/C=C/c1ccccc1C(F)(F)F)c1cc2ccccc2o1	/	-15%	/	/	/	/
COc1ccc(OC)c(-c2nnc3n2N=C(c2ccc(OC(F)F)c(OCC4CC4)c2)CS3)c1	/	-5%	-4%	/	?	-5%
COCCCNc1oc(-c2ccc(COc3cccc(C)c3)o2)nc1C#N	/	-19%	/	/	/	/
CC(Cc1ccccc1)=NNc1ccc([N+](=O)[O-])cc1[N+](=O)[O-]	4	-11%	-4%	3	-3%	-6%
N#CC(C#N)=Cc1cc2ccccc2nc1N1CCOCC1	23	-23%	0%	0	-8%	-9%
CN(C)c1c2ccccc2nc2c(F)c(F)c(F)c(F)c12	-7	/	?	3	?	?
Cc1ccc(C(=O)N2CCC3(CC2)N(C)C(=O)CS3(=O)=O)c(C)c1	/	40%	/	/	/	/
O=S(=O)(c1cccc2nsnc12)N1CCCC1c1ccccc1Cl (stereo not drawn)	/	14%	/	/	/	/
Cc1cccc(C(=O)NC2C(=O)NNC2c2ccc(Cl)cc2)c1 (stereo not drawn)	2	14µM*	4%	0	1%	7%
Cc1ccc(-c2cc(Nc3cccc(C)c3)nc(C)n2)cc1	/	50µM*	/	/	/	/
CCOC(=O)/C(C#N)=C\c1ccc(N)cc1	/	49%	/	/	/	/
COCc1n[nH]c(=S)n1Cc1ccc(Cl)cc1	/	16µM*	/	/	/	/
COC(=O)c1ccc(NC2=C(Cl)C(=O)OC2OC(=O)c2ccccc2)cc1 (stereo not drawn)	2	18%	-4%	-1	-2%	7%
N#C/C(C(=O)CCl)=C(/c1ccc(F)cc1)N1CCOCC1	/	22µM*	/	/	/	/
Cc1ccc(Cc2c(-c3ccccc3)nc3ccc(Br)cn23)cc1	-1	6.3µM*	3%	1	-6%	-9%
O=S(=O)(NCCc1cccc2cccnc12)c1ccccc1	/	45%	/	/	/	/
CC(C)(C)c1ccc(C(=O)N[C@H]2C[C@@H]3CC[C@H]2C3)cc1	/	18%	/	/	/	/
Cc1cc(C)c(/C=N/Nc2cc(C(F)(F)F)ccc2Cl)c(C)c1	/	13µM*	/	/	/	/
COc1ccc2nc3ccccc3nc2c1NC(=O)c1ccc(Cl)cc1Cl	1	-15%	-2%	3	4µM*	?
O=C(Nc1cccc(Cl)c1)OCc1cnc(Cl)s1	0	25µM*	-5%	0	-9%	-7%
O=C(NC1CCCc2c1[nH]c1ccccc21)c1ccccc1 (stereo not drawn)	/	-4%	/	/	/	/
CN(C)S(=O)(=O)N(CC(=O)Nc1ccc(Cl)cc1)c1ccccc1	/	-15%	/	/	/	/
Cc1n[nH]c(C)c1N1C(=O)c2cccc3c(N4CCCCCC4)ccc(c23)C1=O	-8	-4%	0%	61*	?	?
COc1ccc(C(=O)/C=C/c2ccc(-c3ccc(OC)cc3)o2)cc1	/	0.32µM*	/	/	/	/
